According to PubChem BioAssay (NCI):
This is part of a sample that, as a whole, favours compounds with a hit. Of some 83,000 tested, about 20% had one in any assay.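 Step 1: grow cells in 96-well plates. Step 2: add test compound at a single concentration. Step 3: incubate 48 h. Step 4: record percent growth.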 Values without a mark were called inactive. Active and inactive are the calls of the source. How the source made its calls: active means growth percent below 10; inactive means the rest.

Key:
Assay in all cases: NCI-60 one-dose screen, 48 h (100 = growth as untreated, 0 = no growth, -100 = all killed)
Details in all cases: 10 µM unless noted
T-47D breast = test system: T-47D breast
BT-549 breast = test system: BT-549 breast
MDA-MB-435 melanoma = test system: MDA-MB-435 melanoma
SW-620 colon = test system: SW-620 colon
MCF7 breast = test system: MCF7 breast
HCT-116 colon = test system: HCT-116 colon
HCC-2998 colon = test system: HCC-2998 colon
KM12 colon = test system: KM12 colon
MDA-MB-468 breast = test system: MDA-MB-468 breast

Row | SMILES | growth (T-47D breast) | growth (BT-549 breast) | growth (MDA-MB-435 melanoma) | growth (SW-620 colon) | growth (MCF7 breast) | growth (HCT-116 colon) | growth (HCC-2998 colon) | growth (KM12 colon) | growth (MDA-MB-468 breast)
1 | Cc1ccc2nc(SCc3ccccc3F)n(-c3ccccc3)c(=O)c2c1 | 81.4% | 107% | 111% | 104% | 89.2% | 68.2% | 109% | 93.7% | 89.3%
2 | CS(=O)(=O)Nc1cc(-c2ccc3ncnc(N4CCc5cc(F)c(Cl)cc54)c3c2)cnc1Cl | -9.78% (active) | -25.2% (active) | 3.42% (active) | 32.7% | 8.15% (active) | 23.6% | 16.5% | 14.2% | –
3 | Cc1ccc2nc(NC(=O)Nc3cccc(Cl)c3)sc2c1 | 98.5% | 121% | 105% | 106% | 66.8% | 94.7% | 122% | 98.6% | 93.8%
4 | O=C(Nc1ccc(F)cc1)Nc1nc2ccc([N+](=O)[O-])cc2s1 | -18.1% (active) | -53.2% (active) | 0.0184% (active) | 7.92% (active) | 1.6% (active) | 1.02% (active) | 11.8% | 9.04% (active) | -23.4% (active)
5 | O=CNc1cccc(-n2cnc3cc(-c4ccc(O)cc4)ccc32)c1 | 37.5% | 52.6% | 24.1% | 46.3% | 35% | 14.1% | 43.5% | 26.4% | 19.5%
6 | CCCn1c(NC(=O)c2cccc(C(N)=O)c2)nc2ccc(CN3CCCCC3)cc21 | 107% | -48% (active) | 93.1% | 109% | 75.6% | 6.73% (active) | 107% | 24% | –
7 | CC1=C(C)C(=O)C(NCCN2CCOCC2)=C(Br)C1=O | -58.6% (active) | 87.4% | -87.5% (active) | 32.7% | 10.3% | -75.5% (active) | 101% | 94.2% | -96.2% (active)
8 | O=C(N=Nc1c(O)[nH]c2ccc(Br)cc12)c1ccc2nc(-c3ccc(Cl)cc3)[nH]c2c1 | -30.7% (active) | 7.28% (active) | -62.4% (active) | -37.2% (active) | -22.9% (active) | 8.39% (active) | -66.8% (active) | 22.4% | -87.7% (active)
9 | Nc1ccc(-c2ccc3ncnc(N4CCc5cc(F)c(Cl)cc54)c3c2)cn1 | 10.7% | -9.19% (active) | 28% | 55.8% | 8.53% (active) | -52.9% (active) | 38.2% | 35.6% | -78% (active)
10 | COc1ccc(-c2cc(C(=O)Oc3ccc(C=O)cc3OC)nn2-c2ccc(S(C)(=O)=O)cc2)cc1 | 92.2% | 105% | 98.3% | 109% | 84.5% | 98.3% | 116% | 103% | 107%
11 | COc1cc(C2CC(c3ccc(F)cc3)=Nc3c(N)nc(N)nc3N2)ccc1Oc1nc(Nc2ccc(F)cc2)nc(N(C)C)n1 (stereo not given) | 65.7% | 51.3% | 47% | 31.8% | 7.4% (active) | 6.9% (active) | 29.1% | 44.9% | -17.8% (active)
12 | COC(=O)c1cc(C(=O)C(C)(C)C)n2c3ccccc3c3ccccc3c12 | 47.1% | 111% | 105% | 101% | 86.2% | 88.4% | 124% | 79.5% | 88.3%
13 | C=CC(=O)Nc1ccc(C(=O)/C=C/c2ccc(N(C)C)cc2)c(O)c1 | 9.74% (active) | -45.7% (active) | -3.66% (active) | 1.21% (active) | 10.7% | -52.6% (active) | -53.2% (active) | -64.4% (active) | -19.8% (active)
14 | O=C(c1ccc(O)cc1)C1[C@H](c2ccccc2Br)[C@@H](c2ccccc2)NC12C(=O)Nc1ccccc12 (stereo not given in full) | 51.1% | 51.9% | 12.3% | 27.7% | 10.7% | 55.2% | -7.94% (active) | 15.4% | -36.1% (active)
15 | Cc1cccc(-c2ccccc2Oc2ccc3nnc(Cl)n3n2)c1 | 111% | 99.8% | 105% | 101% | 95% | 104% | 105% | 106% | 98.3%
16 | Cn1cc(-c2cc(N)n3nc(-c4c[nH]c5ccc(Cl)cc45)cc3n2)c2cccnc21 | -65.9% (active) | -77.1% (active) | -84.2% (active) | -72.8% (active) | -81.2% (active) | -90.7% (active) | -98.5% (active) | -70.2% (active) | -93.7% (active)
17 | COc1ccc(SC2c3cc(OC)ccc3Oc3nc(N)c(C#N)c(N)c32)cc1 (stereo not given) | 77.4% | 24.5% | 87.5% | 69.5% | 49.2% | 78% | 117% | 61.2% | 98.6%
18 | CC[C@]12C=CCN3CC[C@]4(C(=C(C(=O)OC)C1)Nc1cc(OC)c([C@@H]5[C@H]6O[C@H]6[C@@]6(CC)CC(C(=O)OC)=C7Nc8cc(O)ccc8[C@@]78CCN5[C@@H]68)cc14)[C@@H]32 | 2.37% (active) | -29% (active) | -53.9% (active) | 1.97% (active) | -25.7% (active) | -72.3% (active) | -76.3% (active) | 0.303% (active) | -48.9% (active)
19 | C=CCn1c(O)c(N=Nc2nc(-c3cc4ccccc4oc3=O)cs2)c2ccccc21 | 88.8% | 67.3% | 98.5% | 101% | 33.4% | 39.3% | 78.4% | 79.4% | 70.3%
20 | O=C(O)CC1S/C(=N/N=C/c2nc3ccccc3s2)NC1=O (stereo not given) | 85.4% | 98.2% | 102% | 104% | 60.9% | 71.1% | 106% | 90.6% | 104%
21 | COc1ccc2[nH]c(=O)c(CSc3ccccc3Nc3nccc(-c4ccc(C(F)(F)F)cc4)n3)cc2c1 | 11.3% | -10.4% (active) | 32.3% | 17.5% | -17.5% (active) | -8.91% (active) | 18.8% | 29.2% | 13.6%
22 | CCCCNc1ccc2c3c(cccc13)C(=O)N(NCC(O)COc1ccc3c(C)cc(=O)oc3c1)C2=O (stereo not given) | 80.8% | 95.8% | 72.2% | 93.1% | 64.6% | 91.9% | 104% | 85.7% | 68.8%
23 | COc1cc(C2CC(c3ccc(S(=O)(=O)NCCNc4nc(N(C)C)nc(N5CCOCC5)n4)cc3)=Nc3c(N)nc(N)nc3N2)cc(OC)c1OC (stereo not given) | 95% | 95.2% | 104% | 99% | 95.1% | 90% | 109% | 100% | 95.4%
24 | Cc1cnc2ccc(Oc3ccccc3-c3ccccc3)nn12 | 110% | 107% | 110% | 124% | 93% | 101% | 113% | 107% | 108%
25 | COC(=O)c1cc(C(C)=O)n2c3ccccc3c3ccccc3c12 | 54.6% | 38.5% | 93% | 89.3% | 59.6% | 50.3% | 91.4% | 86% | 65.8%
26 | COc1ccc(-c2nc3ccc(-c4nnc(SCC(=O)Nc5ccc(/C(C)=N\O)cc5)o4)cc3[nH]2)cc1 | 53.1% | -62.3% (active) | 14.5% | 96.2% | 37% | 70.5% | 126% | 37.6% | 100%
27 | CCc1ccccc1NC(=O)N/C(N)=N/c1nc2ccccc2s1 | 55.8% | -12% (active) | -46.7% (active) | 21.3% | 11% | -26.2% (active) | 3.52% (active) | -3.54% (active) | -21.2% (active)
28 | CN1CCN(C(=O)Oc2cc3c(c4ccccc24)[C@H](CCl)CN3C(=O)c2cc3cc(OCCCN4CCC4)ccc3[nH]2)[C@@H]2CSSC[C@H]21 | -5.44% (active) | -49.8% (active) | -36.2% (active) | 4.87% (active) | -63.4% (active) | 1.54% (active) | -83.3% (active) | -40.5% (active) | -72.1% (active)
